# Laboratory results as given in PubChem BioAssay AID602393 (Broad Institute, 2012).
# The whole screen tested about 350,000 compounds, of which about 7,000 (2%) were called active. What follows is part of a selection rich in actives, with near analogues and random picks from the rest. Values without a mark were called inactive. No stated cut-off is given here; in the data, active means activation above about 40%; inconclusive means no clear call, values can overlap the other calls; inactive means below that.
# Assay: raisers of Bmi1 knock-in reporter signal – mouse ES cells, Bmi1 luciferase knock-in, single point, esBAF inhibitor project, primary screen (AID 602393);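 further: 0% = median of the plate's neutral control wells and 100% = double that signal; a rise in the Bmi1 reporter signal indicates esBAF inhibition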
# Conditions: 24 h, at 12.5 µM, active compounds read high, 100% = twice the neutral-well signal
row,Compound,reporter increase
1,Cc1ccc(NC(=O)C(=O)NCc2ccco2)c(C)c1,47.2% (active)
2,O=C(CN1CCN(c2ccc(O)cc2)CC1)Nc1ccc(-c2ccccc2)cc1,-6.35%
3,CCOC(=O)c1c(C)nc2c(c1C)c(=O)oc1ccccc12,43.1% (active)
4,O=C(NCCc1ccc(Cl)cc1)c1cccc(N2CCCC2=O)c1,54.9% (active)
5,C[C@H](O)C#Cc1cnc2c(c1)C(=O)N([C@H](C)CO)C[C@H](C)[C@H](CN(C)C(=O)c1ccc(F)cc1)O2,0.158%
6,C[C@H](CO)N1C[C@H](C)[C@@H](CN(C)Cc2ccccn2)Oc2ncc(C3=CCCC3)cc2C1=O,-4.21%
7,CNC[C@H]1OCCCC[C@@H](C)Oc2ccc(NC(=O)Cc3ccccc3)cc2C(=O)N([C@H](C)CO)C[C@@H]1C,-1.06%
8,CC1CCN(C(=O)COC(=O)c2cc(S(=O)(=O)N3CCOCC3)ccc2Cl)CC1,-5.57%
9,COc1ccc(S(=O)(=O)Nc2cccc3c2O[C@@H](CN(C)C(=O)NC(C)C)[C@H](C)CN([C@@H](C)CO)C3=O)cc1,-7.18%
10,CCCCCOc1ccc(/C=C/C(=O)NCCc2nc3ccccc3[nH]2)cc1OC,1.93%
11,O=C(C[C@@H]1C=C[C@@H](NS(=O)(=O)c2ccccc2)[C@@H](CO)O1)NCc1ccccc1F,-1.71%
12,C[C@H]1CN([C@@H](C)CO)C(=O)CCCn2nncc2CO[C@H]1CN(C)Cc1ccc2c(c1)OCO2,0.657%
13,O=C(CC1CC1)N1CC[C@@H]2[C@@H](CO)Nc3ccc(-c4ccccc4)cc3[C@@H]21,-5.1%
14,Oc1ccc(-n2nnnc2SCc2c(F)cccc2Cl)cc1,-6.31%
15,COc1ccc(C(=O)Nc2sc(C)c(C)c2CN2CCOCC2)cc1,98.6% (active)
16,Cc1ccc(S(=O)(=O)/N=C(\N)c2ccc(F)cc2)cc1,13.3%
17,COc1ccc2c(c1)CCc1c(C(=O)N3CCc4ccccc4C3)noc1-2,26.1%
18,CC1(C)CC(CC(=O)O)C(=O)O1 (stereo not drawn),3.84%
19,CN(C)CC(=O)Nc1ccc2c(c1)[C@@H]1C[C@H](CC(=O)NCc3ccc(-c4ccccc4)cc3)O[C@@H](CO)[C@@H]1O2,16%
20,Cc1ccc(S(=O)(=O)N2CCN(C(=O)COC(=O)c3c(C)noc3C)CC2)c(C)c1,0.794%
21,Cc1csc(NC(=O)c2ccc(C)s2)n1,50.8% (active)
22,COCCN1CCN(C(=O)c2cc(COc3ccc(F)cc3Cl)on2)CC1,-1.67%
23,CO[C@H]1CN(C)C(=O)c2cc(NC(=O)Nc3c(C)noc3C)ccc2OC[C@@H](C)N(CCC(F)(F)F)C[C@H]1C,-21.9%
24,COc1ccc(CNC(=O)COc2ccccc2C(=O)c2cnn(-c3ccccc3)c2)cc1OC,75.1% (active)
25,C[C@@H]1CCCCO[C@H](CN(C)C(=O)CCCN(C)C)[C@H](C)CN([C@H](C)CO)C(=O)c2cc(NC(=O)CCC(F)(F)F)ccc2O1,-8.36%
26,CC(C)NC(=O)Nc1ccc2c(c1)C(=O)N([C@@H](C)CO)C[C@H](C)[C@@H](CN(C)S(C)(=O)=O)O2,-2.99%
27,Cn1c(NN)nc2sc3c(c2c1=O)CCC3,-3.52%

row,Compound,reporter increase
1,CCC(=O)Nc1ccc2c(c1)OC[C@H](C)N(Cc1ccccc1F)C[C@H](C)[C@@H](OC)CN(C)C2=O,0.435%
2,CC(c1ccccn1)N(C)C(=O)c1ccc2nc(Cc3cccc(Cl)c3)oc2c1 (stereo not drawn),73.4% (active)
3,O=C(Nc1ccc(Cl)cc1)N1C[C@@H]2[C@H](c3ccccc31)[C@@H](CO)N2C(=O)c1cccnc1,13.8%
4,CCC1([N+](=O)[O-])COC(c2ccc(C(C)C)cc2)OC1 (stereo not drawn),98.9% (active)
5,CCOc1ccc(N(CC(=O)NCCc2ccc(F)cc2)S(=O)(=O)c2ccccc2)cc1,1.13%
6,CC(C)CNS(=O)(=O)c1ccc(C(=O)Nc2ccc3c(c2)OCO3)cc1,-0.727%
7,CC(OC(=O)/C=C/c1ccccc1)C(=O)Nc1ccc(C(N)=O)cc1 (stereo not drawn),-2.08%
8,Cc1noc(C)c1S(=O)(=O)N(C)C[C@@H]1Oc2ccc(NC(=O)Cn3cnnn3)cc2CC(=O)N([C@@H](C)CO)C[C@H]1C,-6.08%
9,COc1cc(-c2nnc(NC(=O)C3=COCCO3)o2)cc(OC)c1OC,-0.666%
10,Cc1nc(N)sc1-c1ccccc1,0.609%
11,Cc1ccc(S(=O)(=O)N[C@@H]2CC[C@H](CCn3cc(C4(O)CCCC4)nn3)O[C@H]2CO)cc1,1.86%
12,c1ccc(-c2ccc(OCCN3CCOCC3)cc2)cc1,50.5% (active)
13,O=C(C[C@H]1CC[C@@H](NC(=O)c2ccccc2)[C@@H](CO)O1)NCc1ccncn1,-3.6%
14,O=C(Nc1ccc(C(=O)NCc2ccccc2Cl)cc1)C1=CSCCO1,44% (active)
15,Cn1c(SCC(=O)N2CCCC2)nnc1-c1ccc2c(c1)OCO2,1.7%
16,C[C@H]1CN([C@@H](C)CO)C(=O)c2cc(Br)cnc2O[C@H]1CN(C)Cc1cccc(F)c1,-3.97%
17,O=C(Cc1ccccc1)N/N=C/c1ccc(Cl)cc1Cl,3%
18,CCOC(=O)c1cc(-c2sc(NC(=O)c3ccccc3)nc2C)n(CCO)n1,12.3%
19,C[C@@H](O)C#Cc1ccc2c(c1)O[C@@H](CN(C)C)[C@@H](C)CN([C@@H](C)CO)S2(=O)=O,-2.61%
20,Cc1ccoc1C(=O)Nc1cccc(Oc2ccccc2)c1,69.9% (active)
21,O=C(CSC1=NCCS1)Nc1nc(-c2ccccc2)cs1,5.05%
22,C[C@H](CO)N1C[C@H](C)[C@@H](CN(C)Cc2ccc(Oc3ccccc3)cc2)OCc2cn(nn2)CCCC1=O,0.422%
23,COc1ccc(C(=O)Nc2ccnn2C2CCN(Cc3ccncc3)CC2)cc1,4.74%
24,CCOc1ccccc1/C=N/Nc1nc2ccccc2o1,25.5%
25,CCN1[C@@H]2c3cccc(=O)n3C[C@H]1[C@H](CO)[C@H]2C(=O)NC1Cc2ccccc2C1,-2%
26,Cc1ccc(N2CCN(/N=C/c3cccs3)CC2)cc1,13.6%
